Each structure is given as a SMILES string. About 330 (14%) of roughly 2,300 compounds showed activity.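 The calls were made as follows: active = median modified Z-score above 1.96; inactive = 1.96 or below.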 These entries were drawn from the full list.

In the experiment the test system is HepG2 Srxn1-GFP reporter cells (+30 nM CDDO-Me). As to the kind of experiment: Srxn1-GFP intensity median modified Z-score relative to plate median; higher = stronger NRF2 / oxidative stress reporter activation, active = hit call of the paper. The following applies: 10 µM; exposure time: 24h. The method, boiled down: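 The modified Z-score of GFP intensity was computed per plate, and the median over replicates is reported. HepG2 Srxn1-GFP BAC reporter cells in three replicate plates were treated for 24 h with compound at 10 μM plus an NRF2 activator at 30 nM (≤0.1% DMSO). Per-cell cytoplasmic GFP came from confocal images, excluding those with under 100 cells, and scaling used 1.4826 × median absolute deviation.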
In the case of `O=C(Nc1nc(-c2ccc(F)c(F)c2)cs1)c1cc(F)c(F)cc1[N+](=O)[O-]`, the “Srxn1-GFP intensity median modified Z-score” value was 0.285 (inactive).
With `C=CC1=C(C)c2cc3[nH]c(cc4[nH]c(cc5nc(cc1n2)=C(C)C5=CCC(=O)O)c(CCC(=O)O)c4C)c(C)c3=CC` [euspeclibcmpd1059] the figure was 0.562 (inactive); with `COc1cc([C@@H]2c3cc4c(cc3C(O[C@@H]3O[C@@H]5CO[C@@H](c6cccs6)OC5[C@H](O)[C@H]3O)C3COC(=O)C32)OCO4)cc(OC)c1O` (stereo partly specified) [euspeclibcmpd647], 8.51 (active).
On to `O=C(O)c1ccc[nH]c1=Nc1cccc(C(F)(F)F)c1` [euspeclibcmpd1074], for which the “Srxn1-GFP intensity median modified Z-score” value is -0.299 (inactive).
The result for `CC/C=C\C/C=C\C/C=C\C/C=C\C/C=C\CCCC(=O)OCC` [euspeclibcmpd997] reads 0.696 (inactive).
The result for `O=C(CCCl)NCCc1ccccc1` [euspeclibcmpd2364] reads 0.0303 (inactive); that for `CC(=O)OC1CC2C(C)(C)C(O)CCC2(C)C2CCC3(C)C(=CC(=O)OC3c3ccoc3)C12C` (stereo unspecified) [euspeclibcmpd1952], 0.595 (inactive).
With `CN1C(=O)CC[C@H]1c1cccnc1` [euspeclibcmpd75] the figure was -0.303 (inactive); with `COc1cccc2c(O)c3c(O)c4c(c(O)c3c(O)c12)=C(O[C@H]1C[C@H](N)[C@H](O)[C@H](C)O1)C[C@](O)(C(C)=O)C=4` [euspeclibcmpd83], 0.648 (inactive).
On to `COc1ccc(C2COc3c(ccc(O)c3OC)C2)c(OC)c1O` (stereo unspecified) [euspeclibcmpd1831], for which the “Srxn1-GFP intensity median modified Z-score” value was 1.65 (inactive).
With `C[C@H](CCC(=O)O)[C@H]1CCC2C3C(=O)CC4CC(=O)CC[C@]4(C)C3CC(=O)[C@@]21C` (stereo partly specified) [euspeclibcmpd2057] the figure was -0.197 (inactive).
The result for `CC1CCC2[C@@]3(C)C=CC(=O)C(C)(C)C3CC3OC(=O)C(=O)C1[C@]32C` (stereo partly specified) [euspeclibcmpd1535] reads 9.38 (active); that for `CC(=O)OCC(OC(C)=O)C(OC(C)=O)C(OC(C)=O)C(OC(C)=O)C(COC(C)=O)OC(C)=O` (stereo not drawn) [euspeclibcmpd1364], -0.434 (inactive); that for `COC(=O)c1cc(-c2ccccc2)nc2ccccc12`, 1.89 (inactive).
With `NC(=O)c1cc[n+](C=C2CSC3C(NC(=O)C(c4ccccc4)S(=O)(=O)O)C(=O)N3C2C(=O)O)cc1` (stereo not drawn) [euspeclibcmpd2133] the figure was -0.143 (inactive); with `CC(=O)Oc1ccc(O)cc1` [euspeclibcmpd2324], 5.59 (active).
`CN[C@@H]1[C@H](OC2[C@H](O[C@H]3[C@H](O)[C@@H](O)[C@H](N=C(N)N)[C@@H](O)[C@@H]3N=C(N)N)O[C@@H](C)[C@]2(O)C=O)O[C@@H](CO)[C@H](O)[C@H]1O` (stereo partly specified) [euspeclibcmpd270]: the “Srxn1-GFP intensity median modified Z-score” value is -0.445 (inactive).
The result for `CCc1cc(Cl)c(OC)c(C(=O)NCC2CCCN2CC)c1O` (stereo not drawn) [euspeclibcmpd333] reads 0.457 (inactive); that for `Cc1c[nH]c2ccccc12` [euspeclibcmpd1495], 0.0463 (inactive).
The result for `CC1(C)SC2C(NC(=O)C(N)c3ccc(O)cc3)C(=O)N2[C@H]1C(=O)O` (stereo partly drawn) [euspeclibcmpd23] reads -0.305 (inactive); that for `O=C(OCc1cc([N+](=O)[O-])cc2c1OCOC2)C12CC3CC(CC(Br)(C3)C1)C2`, 1.38 (inactive).
Take `CN1CCC[C@@H]1Cc1c[nH]c2ccc(CCS(=O)(=O)c3ccccc3)cc12` [euspeclibcmpd938]: the “Srxn1-GFP intensity median modified Z-score” value is -0.193 (inactive).
The result for `CC(=O)OCC(COC(C)=O)OC(C)=O` [euspeclibcmpd301] reads 0.397 (inactive); that for `Oc1cccc2[nH]ccc12` [euspeclibcmpd2031], -0.358 (inactive); that for `CN(C)N=Nc1[nH]cnc1C(N)=O` [euspeclibcmpd80], 60.7 (active).
With `CC(C)(C)NC[C@@H](O)COc1nsnc1N1CCOCC1` [euspeclibcmpd295] the figure was -0.119 (inactive); with `COc1cc(O)c(C(=O)C=Cc2ccc(OC)c(O)c2)c(OC)c1` [euspeclibcmpd1967], 23.8 (active); with `CCOC(=O)C(CCc1ccccc1)NC1CCc2ccccc2N(CC(=O)O)C1=O` (stereo not drawn) [euspeclibcmpd912], 3.02 (active).
With `Clc1ccc(CCC(Cn2ccnc2)Sc2c(Cl)cccc2Cl)cc1` (stereo unspecified) [euspeclibcmpd650] the figure was 26.7 (active); with `CC(C)CCCC(C)C1CCC2C3CC[C@H]4C[C@@H](O)CC[C@]4(C)C3CC[C@]12C` (stereo partly specified) [euspeclibcmpd2135], 0.00623 (inactive).
Consider `COc1ccc2c(c1)OCc1c-2oc2cc(OC)ccc12` [euspeclibcmpd1708], for which the “Srxn1-GFP intensity median modified Z-score” value is 13.6 (active).
The result for `CC(=O)O[C@@H]1CC2C(C)(C)C(=O)C=C[C@]2(C)C2CC[C@@]3(C)[C@H](c4ccoc4)OC(=O)C4O[C@]43[C@@]21C` (stereo partly specified) [euspeclibcmpd1359] reads 23.9 (active).
Take `CC(=O)NC1C(O)OC(CO)C(O)C1O` (stereo unspecified) [euspeclibcmpd1995]: the “Srxn1-GFP intensity median modified Z-score” value was -0.204 (inactive).
The result for `CC(C)(C)NCC(O)COc1cccc2c1CCCC2=O` (stereo not drawn) [euspeclibcmpd764] reads -0.976 (inactive); that for `CC1=c2c(C)c(O)c(C(=O)O)c(O)c2=CO[C@@H]1C` [euspeclibcmpd1555], 1.14 (inactive); that for `O=C(C=Cc1ccccc1)c1ccc(O)cc1O` [euspeclibcmpd1990], 2.48 (active).
The result for `C[C@]12CCC(OC(=O)c3ccccc3)CC1CCc1ccccc12` (stereo partly drawn) [euspeclibcmpd2434] reads 0.0569 (inactive); that for `CO[C@H]1/C=C/O[C@@]2(C)Oc3c(C)c(O)c4c(O)/c(c(=CNN5CCN(C)CC5)c(O)c4c3C2=O)=N\C(=O)/C(C)=C\C=C\C(C)[C@H](O)[C@@H](C)[C@@H](O)[C@@H](C)[C@@H](OC(C)=O)[C@@H]1C` (stereo partly specified) [euspeclibcmpd263], -0.401 (inactive); that for `O=C(O)/C=C/C(=O)O` [euspeclibcmpd2444], -0.338 (inactive).
With `c1ccc2c(Cc3c[nH]c4ccccc34)c[nH]c2c1` [euspeclibcmpd2024] the figure was 18.3 (active); with `CN(C/C=C/c1ccccc1)Cc1cccc2ccccc12` [euspeclibcmpd791], 0.553 (inactive); with `CC(O)=NO` [euspeclibcmpd970], -0.0555 (inactive).
Take `COc1ccc(-c2cc(=O)c3c(O)c(OC)c(OC)c(OC)c3o2)cc1` [euspeclibcmpd2317]: the “Srxn1-GFP intensity median modified Z-score” value is 0.184 (inactive).
With `CCN[C@@H]1C[C@H](N)[C@@H](O[C@H]2OC(CN)=CC[C@H]2N)[C@H](O)[C@H]1OC1OC[C@](C)(O)[C@H](NC)[C@H]1O` (stereo partly drawn) [euspeclibcmpd845] the figure was -0.391 (inactive); with `C[C@@H]1CC[C@@]2(OC1)OC1CC3C4CC=C5C[C@@H](O)CC[C@]5(C)C4CC[C@]3(C)C1[C@@H]2C` (stereo partly specified) [euspeclibcmpd1355], -0.393 (inactive).
Regarding `C[C@]12CCC3c4ccc(O)cc4CCC3C1C[C@@H](O)[C@@H]2O` (stereo partly specified) [euspeclibcmpd2155], the “Srxn1-GFP intensity median modified Z-score” value was -0.253 (inactive).
As for `COc1ccc(C(=O)c2ccc(O)cc2)c(O)c1O` [euspeclibcmpd1507], the “Srxn1-GFP intensity median modified Z-score” value was -0.213 (inactive).
The result for `COC1=C(C)C2CC(=O)O[C@@H]3C[C@H]4C(C)=CC(OC)C(=O)[C@]4(C)C(C1=O)[C@]23C` (stereo partly drawn) [euspeclibcmpd1498] reads 0.142 (inactive).
As for `Cc1c(Cl)cccc1Nc1ccccc1C(=O)O` [euspeclibcmpd1068], the “Srxn1-GFP intensity median modified Z-score” value is 4.04 (active).
The result for `CC1(C)[C@@H]2CC[C@]1(C)C(=O)C2` [euspeclibcmpd42] reads -0.12 (inactive); that for `O=c1c(-c2ccc(O)cc2)coc2cc(O)ccc12` [euspeclibcmpd2265], 0.00154 (inactive).
For the compound `NC(=O)c1ncn(C2O[C@H](CO)[C@@H](O)[C@H]2O)c1N` (stereo partly specified) [euspeclibcmpd855], the “Srxn1-GFP intensity median modified Z-score” value was 0.445 (inactive).
With `COc1cc(O)c(C(C)=O)c(O)c1` [euspeclibcmpd1561] the figure was 1.48 (inactive); with `CC[C@]12CCCN3CCc4c(n(c5ccccc45)[C@](O)(C(=O)OC)C1)[C@@H]32` [euspeclibcmpd1043], 1.43 (inactive).
As for `COc1c(O)c(C)c(C=CCCCCCCCCO)c(O)c1OC` [euspeclibcmpd1216], the “Srxn1-GFP intensity median modified Z-score” value is -0.228 (inactive).
The result for `C/C(=C(/CCOP(=O)(O)O)SC(=O)c1ccccc1)N(C=O)Cc1c[nH]c(C)nc1=N` [euspeclibcmpd1052] reads 1.09 (inactive).
Take `CCC(=O)c1ccc(O)cc1` [euspeclibcmpd1262]: the “Srxn1-GFP intensity median modified Z-score” value is 0.156 (inactive).
With `CCOC(=O)c1ccc(O)cc1` [euspeclibcmpd974] the figure was -0.257 (inactive); with `CSCCC(NC(=O)[C@H](Cc1c[nH]c2ccccc12)NC(=O)CCNC(=O)OC(C)(C)C)C(=O)N[C@@H](CC(=O)O)C(=O)N[C@@H](Cc1ccccc1)C(N)=O` (stereo partly specified) [euspeclibcmpd918], -0.345 (inactive).
The result for `NC(=O)N1c2ccccc2CC(=O)c2ccccc21` [euspeclibcmpd673] reads -0.538 (inactive).
The result for `C=CCOC(Cn1ccnc1)c1ccc(Cl)cc1Cl` (stereo not drawn) [euspeclibcmpd2390] reads 6.42 (active); that for `CC(=O)Oc1cccc(C(=O)O)c1OC(C)=O` [euspeclibcmpd1107], 0 (inactive).
Regarding `CC(=O)[C@@]1(O)CCC2C3CC=C4CC(=O)CC[C@]4(C)C3CC[C@@]21C` (stereo partly specified) [euspeclibcmpd1279], the “Srxn1-GFP intensity median modified Z-score” value is -0.195 (inactive).
As for `CC(C)(C)O[C@H]1C[C@@H](O)C1`, the “Srxn1-GFP intensity median modified Z-score” value was 1.93 (inactive).
With `C=C[C@@]1(C)CC(=O)[C@@]2(O)[C@](C)(O1)[C@@H](OC(C)=O)[C@@H](O)C1C(C)(C)CC[C@H](O)[C@@]12C` (stereo partly drawn) [euspeclibcmpd604] the figure was -1.15 (inactive); with `CC1(C)C2CCC1(CS(=O)(=O)O)C(=O)C2=Cc1ccc(C=C2C(=O)C3(CS(=O)(=O)O)CCC2C3(C)C)cc1` [euspeclibcmpd1829], 1.49 (inactive).
